Here are results for 9 compounds from PubChem BioAssay (NCI).

Common to all, as to assay: NCI-60 one-dose screen, 48 h (100 = growth as untreated, 0 = no growth, -100 = all killed)
What all share (settings): 10 µM unless noted

Assay [1] concerns NCI-H23 lung.
For assay [2], the system named is NCI-H226 lung.
Assay [3] concerns HOP-62 NSCLC.
For assay [4], the system named is NCI-H460 lung.
The test system of assay [5] is HOP-92 NSCLC.
The subject of assay [6] is NCI-H522 lung.
Assay [7] has as its system A549/ATCC NSCLC.
In assay [8] the test system is 786-0 renal.
Assay [9] has as its system COLO 205 colon.
Assay [10] relates to NCI-H322M lung.

“And” between values parts separate entries of the source, which are not always exact repeats. Equal entries are not always repeated. About 83,000 compounds went through this panel and 20% of them were active in at least one assay; those are over-represented in the sample as a whole.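 Growth was measured after 48 h exposure to one concentration of compound in 96-well plates. Values under 10 count as active.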 The source made the active and inactive calls.

With `CC(=O)Nc1cc(S(=O)(=O)O)cc2cc(S(=O)(=O)O)c(N=Nc3ccccc3)c(O)c12`, the growth in [1] was 96.3% (inactive) and 101% (inactive); in assay [2], 99.7% (inactive) and 105% (inactive); in [3], 140% (inactive) and 98.6% (inactive); in [4] it was 104% (inactive) and 103% (inactive); in assay [5] it was 82% (inactive) and 102% (inactive); in assay [6], 112% (inactive) and 82.3% (inactive). Further, the growth in assay [7] is 108% (inactive) and 97% (inactive); in assay [8], 106% (inactive) and 103% (inactive); in assay [9], 99.7% (inactive) and 109% (inactive).
Consider `CCC(=O)C(CC)c1cccc(OC)c1` (configuration not stated), for which the growth in assay [2] was 102% (inactive); in [10] it was 101% (inactive); in assay [3], 122% (inactive); in [4], 107% (inactive); in assay [5] it was 97.3% (inactive); in assay [6], 102% (inactive). In addition, the figures for the growth in [7], in [8] and in [9] were 106% (inactive), 103% (inactive) and 117% (inactive), respectively.
For the compound `Cc1cc(=O)[nH]c(O)c1C#N`, the growth in assay [1] is 103% (inactive) and 97.6% (inactive); in assay [2] it was 103% (inactive) and 101% (inactive); in [3], 96.6% (inactive) and 101% (inactive); in assay [4] it was 105% (inactive) and 104% (inactive); in [5], 106% (inactive) and 52% (inactive); in [7], 102% (inactive) and 95.3% (inactive). Moreover, the growth in assay [8] is 97.7% (inactive) and 98.5% (inactive); in assay [9], 111% (inactive) and 104% (inactive).
Turning to `CN1CCN(C2CCN(C(=O)Nc3cc(Oc4ccc(NC(=O)C5(C(=O)Nc6ccc(F)cc6)CC5)c(F)c4)ccn3)CC2)CC1`, the growth in assay [1] is -44.6% (active) and 73.4% (inactive); in assay [2], -4.95% (active) and 76.4% (inactive); in [3], -68.7% (active) and 110% (inactive); in assay [5], -43.2% (active) and 68.1% (inactive); in [6] it was -66.2% (active) and 80.8% (inactive); in assay [7] it was -13.9% (active) and 90.3% (inactive). The growth in [8] is -72.9% (active) and 110% (inactive); in [9], -78.3% (active) and 85.6% (inactive).
As to `O=C1c2ccccc2C(=O)c2c(NCCNCCO)ccc(NCCNCCO)c21`, the growth is -70.8% (active) and 25.8% (inactive) and 29.5% (inactive) in assay [1]; -56.8% (active) and -20.6% (active) and -27.1% (active) in assay [2]; -20.4% (active) and 3.59% (active) and 9.04% (active) in assay [3]; -7.34% (active) and -5.98% (active) in assay [5]; -86.2% (active) and -57.7% (active) and -56.1% (active) in assay [6]; 14.3% (inactive) and 1.64% (active) in [7]. In addition, the growth was 0.75% (active) and 23.8% (inactive) and 25.2% (inactive) in assay [8]; -51.3% (active) and 20.9% (inactive) and 30.2% (inactive) in [9].
In the case of `C#CCN(C)Cc1ccccc1`, the growth in [2] is 91.6% (inactive) and 95.2% (inactive); in assay [10] it was 99.3% (inactive) and 450% (inactive); in assay [3], 93.5% (inactive) and 89.6% (inactive); in assay [4], 110% (inactive) and 104% (inactive); in assay [5], 100% (inactive); in [6], 100% (inactive) and 92.5% (inactive). Besides, the growth is 102% (inactive) and 101% (inactive) in [7]; 95.5% (inactive) and 70.4% (inactive) in assay [8]; 108% (inactive) and 122% (inactive) in [9].
As for `O=C(CN1CCN(c2cc3c(cc2F)c(=O)c(C(=O)O)cn3C2CC2)CC1)Nc1ccc(Cl)cc1`, the growth in assay [2] was 80.1% (inactive) and 96.7% (inactive); in assay [10] it was 53.8% (inactive) and 56% (inactive); in assay [3], 71.7% (inactive) and 100% (inactive); in assay [4] it was 88% (inactive) and 90.1% (inactive); in assay [5], 78.9% (inactive) and 87.2% (inactive); in assay [6] it was -13.7% (active) and 83.5% (inactive). The growth was 69.2% (inactive) and 86.8% (inactive) in [7]; 70.1% (inactive) and 83.8% (inactive) in [8]; 99.9% (inactive) and 109% (inactive) in assay [9].
On to `CCCCCCCCCCCCCCCc1cc(O)ccc1N`, for which the growth in assay [2] was 33.9% (inactive) and 99.6% (inactive); in assay [10] it was 102% (inactive) and 84.1% (inactive); in assay [3] it was 103% (inactive) and 110% (inactive); in assay [4], 109% (inactive) and 102% (inactive); in [5], 105% (inactive); in assay [6], -22.4% (active) and -23.6% (active). Besides, the growth in assay [7] was 89.3% (inactive) and 99.8% (inactive); in assay [8] it was 77.6% (inactive) and 21.1% (inactive); in [9], 107% (inactive) and 114% (inactive).
`CC(=O)c1ccc2c(c1)N(CCCN1CCN(CCO)CC1)c1ccccc1S2`: the growth in assay [1] was 98.1% (inactive) and 55.9% (inactive); in [2], 84.5% (inactive) and 68.2% (inactive); in [3] it was 90.7% (inactive) and 43.1% (inactive); in assay [4], 101% (inactive) and -11.3% (active); in assay [5] it was -3.7% (active); in assay [7] it was 45.5% (inactive). The growth in assay [8] is 85.9% (inactive) and -18.4% (active); in assay [9], 134% (inactive) and -82.8% (active).
